Assay outcomes from PubChem BioAssay.
The list is not random: actives were taken first. Their share in the collection is about 27%.
CYP2C19 inhib: inhibitors of human CYP2C19; hit rate 21% among 96,000; CYP2C19 Supersomes, luciferin-H EGE luminescence, 30 min; inhibition, % at 5 µM; AID 778;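 active = CYP2C19 inhibition above a set limit at 5 µM in the primary screen, cut at about 50% in these data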;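 note: plate controls were negative control wells for no effect and 2.5 mM tranylcypromine positive control for full effect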
Target sequence (P33261 whole entry, looked up): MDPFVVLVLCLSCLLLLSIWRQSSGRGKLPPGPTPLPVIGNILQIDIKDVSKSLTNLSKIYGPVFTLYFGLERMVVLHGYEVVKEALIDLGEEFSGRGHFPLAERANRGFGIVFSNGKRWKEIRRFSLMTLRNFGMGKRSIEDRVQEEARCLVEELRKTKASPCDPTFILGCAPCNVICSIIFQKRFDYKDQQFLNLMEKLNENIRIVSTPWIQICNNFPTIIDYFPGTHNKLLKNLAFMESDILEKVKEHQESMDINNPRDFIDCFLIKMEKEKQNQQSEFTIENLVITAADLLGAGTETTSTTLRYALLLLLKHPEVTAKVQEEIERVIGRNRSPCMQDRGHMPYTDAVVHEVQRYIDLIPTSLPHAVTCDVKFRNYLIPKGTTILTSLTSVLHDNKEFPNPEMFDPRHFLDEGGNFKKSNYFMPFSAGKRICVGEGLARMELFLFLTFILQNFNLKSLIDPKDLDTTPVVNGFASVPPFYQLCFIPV
Cav3 T inh: inhibitors of human Cav3.2 T-type calcium channel; O95180; hit rate 4% among 100,000; Cav3.2-expressing cells, Fluo-4 calcium fluorescence FDSS; hits give low values; B-score at 10 µM;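 active = single-dose well whose peak fluorescence ratio is a statistical outlier from its plate by either plate-standardised score or position-corrected B-score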
CYP2C9 activ: increases human cytochrome P450 2C9 activity; P11712; recombinant CYP2C9, luciferin-H conversion, luminescence; hits give high values; factor 1 = untreated enzyme, 0 = blocked; activation factor at 5 µM; hit rate 1.4% among 96,000;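 active = activation factor of 2 or more for CYP2C9 at a 5 µM dose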;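 note: 0 = sulfaphenazole-blocked wells and 1 = vehicle-only wells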
CYP2C9 inh: inhibitors of human CYP2C9; inhibition, % at 5 µM; CYP2C9 Supersomes, luciferin-H conversion, luminescence; hit rate 20% among 96,000; P11712;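 active = blocking of liver enzyme CYP2C9 beyond about 50% at 5 µM, limit read from the data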
CYP2C19 act: activators of human cytochrome P450 2C19 | P33261 | recombinant CYP2C19, luciferin-H EGE luminescence; hits give high values; 0 = fully inhibited enzyme, 1 = untreated enzyme | activation factor at 5 µM | 96,000 tested, under 10 active | AID 1025;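 active = activation factor of at least 2 at 5 µM in the primary screen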;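 note: 0 = wells with 2.5 mM tranylcypromine and 1 = vehicle-only wells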
* marks the source's active call; other numbers are inactive results; / = no result given.

SMILES	CYP2C19 inhib	Cav3 T inh	CYP2C9 activ	CYP2C9 inh	CYP2C19 act
CCOP(=O)(c1c(F)c(F)c(F)c(F)c1F)C(O)c1ccccc1 (stereo unspecified)	35.8	1.71	0.8	16.9	0.6
COc1ccc(N(CC(=O)NCC2CCCO2)S(=O)(=O)c2ccc(C)cc2)cc1OC (stereo unspecified)	-23.7	0.796	0.4	55.3*	1.2
COc1cc(C2c3c(-c4ccccc4)n[nH]c3C(=O)N2c2ccc(C(=O)O)cc2)ccc1O (stereo unspecified)	-8.5	/	1.1	-9.1	1.1
O=C(CN(C(=O)Cn1nnc(-c2cccs2)n1)c1ccc2c(c1)OCCO2)NC1CCCCC1	59.6*	-4.07*	0	99.1*	0.4
O=C(NCC1OCCc2ccccc21)c1ccco1 (stereo unspecified)	16.4	0.643	1	2.9	0.8
COc1ccc(OC)c(NC(=O)c2cc(-c3ccc(C)cc3O)n[nH]2)c1	9.6	0.636	2.9*	-191.9	0.9
CCCCN(CCCC)S(=O)(=O)c1ccc(OC)c2ncccc12	14.2	-3.28	0.3	66.4*	0.9
COCCOC(=O)c1cc(C(=O)c2cc(F)ccc2O)coc1=N	/	-0.426	/	/	/
COCc1cc(C)c2c(N)c(C#N)sc2n1	29.1	/	1.4	-35.9	0.7
O=C(c1cc2sccc2n1Cc1ccccc1)N1CCN(c2nc3ccccc3s2)CC1	25.0	-7.1*	0.5	53.4*	0.8
O=C(CCn1c(=O)c2ccccc2n(Cc2ccccc2)c1=O)NCc1ccc2c(c1)OCO2	51.6*	/	0.7	33.7	0.5
COc1cccc(/C=N/Nc2nc(Nc3ccccc3)nc(-n3nc(C)cc3C)n2)c1O	68.1*	/	0.2	78.8*	0.3
COC(=O)C1(CO)NC(c2cccs2)C2C(=O)N(c3ccccc3)C(=O)C21 (stereo unspecified)	-5.1	0.291	0.9	5.8	1.1
CC(C)c1ccc(CC(C)C2C3=C(CCCC3=O)OC3=C2C(=O)CCC3)cc1 (stereo unspecified)	98.8*	-2.78	0	96.7*	0
CCOc1ccc2nc(Nc3nc(CSc4nnnn4-c4ccccc4)cc(=O)[nH]3)nc(C)c2c1	53.3*	-1.23	0.5	51.1*	0.5
CCOC(=O)C(NCc1ccccc1)(NC(=O)c1ccccc1)C(F)(F)F (stereo unspecified)	52.1*	-1.46	0.6	36.7	0.5
Nc1nonc1C(=Nc1ccccc1)NO	8.9	0.436	0.9	6.8	0.9
C=CCN(c1ccc(C(=O)N2CCN(c3ccc(F)cc3)CC2)cc1)S(C)(=O)=O	44.2	0.291	0.4	55.2*	0.6
CCC(N)C12CC3CC(CC(O)(C3)C1)C2 (stereo unspecified)	/	0.357	/	/	/
O=C(CN1CCOCCOCCOCC1)Nc1ccccc1	-1.0	0.119	1.1	-14.0	1
COc1ccc(NC(=O)OCC(C)C)cc1OC	30.4	0.0469	1.1	-7.4	0.7
COC(=O)c1ccc(CSCC(=O)Nc2cc(OC)cc(OC)c2)o1	45.4	1.44	0.4	64.1*	0.5
COc1ccc2c(c1OC)C(=O)OC2C1c2c(cc3c(c2OC)OCO3)CCN1C (stereo unspecified)	89.3*	-1.12	0.1	89.0*	0.1
COc1ccccc1NC(=O)CSC(N)=O	30.3	-2.8	0.8	20.8	0.7
COc1ccc(C2=CC(=O)CCC2)cc1	/	1.23	/	/	/
SMILES	CYP2C19 inhib	Cav3 T inh	CYP2C9 activ	CYP2C9 inh	CYP2C19 act
COc1ccc(-n2c(O)cnc2Nc2nc(C)cc(C)n2)cc1OC	1.9	/	1	2.4	1
CC(Oc1ccccc1)C(=O)NC1CCN(Cc2ccccc2)CC1 (stereo unspecified)	-8.8	0.441	1	1.2	1.1
COc1ccc(/C=C/C(=O)NC(=S)NNC(=O)Cc2cccs2)cc1	-4.3	/	0.8	19.0	1
COc1ccc(S(=O)(=O)Nc2cc(C(=O)NC(C)C)ccc2N2CCOCC2)cc1	54.1*	0.00216	0.4	58.5*	0.5
C[C@@]12CC(=O)NC1N(C(=O)c1ccccc1)C(c1ccccc1OC(=O)c1ccccc1)C2 (stereo partly specified)	40.2	-0.0409	0.7	32.2	0.6
O=C(Nc1ccccc1N1CCOCC1)c1ccc2c(c1)C(=O)N(Cc1ccncc1)C2=O	79.1*	-2.1	0.2	83.9*	0.2
O=C1Nc2ncccc2OC1CCO (stereo unspecified)	-5.8	0.435	1	-4.1	1.1
COc1ccccc1CN(C(=O)Cc1cccs1)C(C(=O)NC1CCCC1)c1ccncc1 (stereo unspecified)	76.9*	-0.394	0.5	49.9	0.2
c1ccc(-c2nc(NCc3cccnc3)c3ccccc3n2)cc1	27.7	-1.09	0.4	64.9*	0.7
O=C(CN1CCOCC1)Nc1cccc(Cl)c1Cl	78.0*	0.148	1.3	-30.0	0.2
CCN(CC)CCOC(=O)C12CC3CC(CC(C3)C1)C2	1.2	0.347	1.1	-9.7	1
Cc1ccc(C)c(Cn2c(CN(C)Cc3ccccc3)nc3c2c(=O)n(C)c(=O)n3C)c1	65.8*	-5.16	0.1	92.2*	0.3
Cc1cccc(C2=N/C(=C\c3cccnc3)C(=O)O2)c1	7.9	-0.599	1.2	-16.2	0.9
COc1ccc(-n2nc(N)c3c(=O)oc(N(C)C)nc32)cc1	40.5	0.0934	0.8	21.1	0.6
COc1ccc(-c2nc(C#N)c(NCc3ccc(C)cc3)o2)cc1OC	14.8	-0.289	0.5	52.7*	0.9
CCOC(=O)C(NC(=O)c1ccccc1)(Nc1cc(C)on1)C(F)(F)F (stereo unspecified)	62.2*	0.956	0.6	39.4	0.4
CC1Cc2ccccc2N1C(=O)CSc1nnnn1Cc1ccccc1 (stereo unspecified)	90.3*	-3.65	0.2	83.8*	0.1
CCOc1ccccc1-c1nc2c(s1)CCc1onc(-c3ccc(OC)cc3)c1-2	/	-0.0175	/	/	/
CCOC(=O)CSc1nc2ccc(NC(C)=O)cc2s1	56.7*	-0.333	0.3	72.4*	0.4
CC1(C)CC2(CCO1)OC(=O)CC2C(=O)NCc1ccccc1 (stereo unspecified)	8.9	0.0764	1	-4.1	0.9
O=C(NCCn1ccc2ccccc21)c1ccc(S(=O)(=O)N2CCOCC2)cc1	-9.8	0.22	0.8	22.3	1.1
Cn1c2ccccc2c2c(C(=O)NCC3CCCO3)cn(C3CCCC3)c(=O)c21 (stereo unspecified)	30.5	1.09	0.6	39.6	0.7
CCC(c1nnnn1Cc1ccc2c(c1)OCO2)N1CCN(c2ccc(F)cc2)CC1 (stereo unspecified)	43.0	/	0.1	87.1*	0.6
COC(=O)c1ccc2c(=O)n(CCCCCC(=O)NCc3ccccn3)c(=O)[nH]c2c1	0.6	-0.0235	0.7	28.5	1
CCn1c(SCC(=O)c2ccc(Cl)cc2)nnc1-c1ccoc1C	66.4*	-0.141	0.7	25.9	0.3
N#CCCN(C(=O)CSc1ccc2c(c1)OCCO2)c1ccccc1	92.8*	/	0.4	55.9*	0.1
O=S(=O)(c1ccc2ccccc2c1)N(CC(O)COCc1ccco1)c1ccccc1 (stereo unspecified)	11.5	-5.13*	0.9	11.7	0.9
